Screening results from PubChem.
FBPA Giardia inh = blocks Giardia fructose-bisphosphate aldolase activity; A8B2U2; purified Giardia FBPA; Potency, µM (highest dose often 59.6 µM), without a hit: at the top dose activity, negative = inhibition, usual class: inhibitors; 0.71% of 290,000 active; AID 2451; note: potency is the fitted concentration of half-maximal effect; % is set by controls: 0 for no effect and ±100 for the full control effect; nearly all actives have a fitted effect of over 55% in size
Target sequence (A8B2U2 whole entry, looked up): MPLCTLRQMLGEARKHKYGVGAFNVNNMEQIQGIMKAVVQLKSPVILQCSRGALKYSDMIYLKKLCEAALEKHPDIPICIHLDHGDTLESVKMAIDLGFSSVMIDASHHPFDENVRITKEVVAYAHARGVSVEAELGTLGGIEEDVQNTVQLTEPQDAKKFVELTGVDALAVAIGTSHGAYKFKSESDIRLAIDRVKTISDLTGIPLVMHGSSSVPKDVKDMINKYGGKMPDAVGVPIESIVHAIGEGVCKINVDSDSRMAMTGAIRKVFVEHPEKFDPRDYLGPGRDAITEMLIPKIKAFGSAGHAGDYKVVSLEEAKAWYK
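Giardia FBPA (40 nM reagent) was preincubated 10 min at RT with compound (up to 57.5 uM final), then substrate plus GAPDH/TPI/NAD/arsenate coupling system with diaphorase/resazurin was added; resorufin fluorescence (525/598 nm) was read after 20 min.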
Shiga toxin inh = blocks Shiga toxin action in Vero cells; 9.2% of 290,000 active; AID 2315; Vero cells, Shiga toxin protein synthesis inhibition reporter; inhibition, % at 38.7 µM; in the data active = inhibition mostly above about 28%, no sharp cut-off; inactive = mostly below about 43%; note: 0% is about no effect
CHX counter = counter-screen hit for Shiga toxin inhibitors, cycloheximide. cell reporter, cycloheximide protein synthesis inhibition counterscreen. max response, %. 12% of 300,000 active. AID 2314; in the data active = max response mostly above about 13%, no sharp cut-off; inactive = mostly below about 14%; note: read at 38.3 µM for the half of the compounds with a filed dose; 0% is about no effect
NS1 inh = blocks influenza NS1 protein function. Potency, µM (titrated, usually from 46.1 µM), without a hit: top-dose activity, positive = more growth. 0.4% of 270,000 active. AID 2326; calls by dose curve; note: potency is the fitted concentration of half-maximal effect; actives are rising curves; nearly all actives have a fitted effect of over 50% in size
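In this qHTS, NS1 from influenza A is expressed in budding yeast, where it slows growth. Cells are switched from glucose to 2% galactose medium (pH 6.0, -URA), treated with compound, and growth recovery is read at OD600.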
LmPK inhibitor = inhibitors of Leishmania mexicana pyruvate kinase; Q27686; purified LmPK, Kinase-Glo ATP luminescence, 1 h; Potency, µM (highest dose often 57.5 µM), for inactives: at the highest dose activity change, negative = inhibition, usual class: inhibitors; 0.37% of 290,000 active; note: potency is the fitted concentration of half-maximal effect; % is set by controls: 0 for no effect and ±100 for the full control effect
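Pyruvate kinase activity monitored as ATP production (luciferase luminescence). Conditions: 0.1 nM enzyme, 0.5 mM PEP, 0.1 mM ADP, 1 h, RT; normalized against uninhibited and no-enzyme wells.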
* marks the source's active call; other numbers are inactive results; ? = inconclusive; · = no result shown; + = active, no number; [ ] = dose if it differs, or a comment. Compounds with a hit are over-represented: about 14% of the library has one in this group of screens. Unless noted, calls come from the whole dose curve; as a rule, active = well fitted curve in the direction sought with a large enough effect; inconclusive = small, poorly fitted or top-dose-only effect, or another doubt; inactive = no such curve, though single readings can be large; an effect the other way counts as inactive or inconclusive.

SMILES	FBPA Giardia inh	Shiga toxin inh	CHX counter	NS1 inh	LmPK inhibitor
CCc1ccccc1Nc1nc(-c2cccnc2)cs1	1.6%	23.0	18.9*	-77.1%	-5.4%
Cc1nn(-c2ccccc2)cc1/C=N/NC(=O)c1cccs1	4.4%	102.3*	44.3*	-38.5%	-6.7%
O=C(Cc1ccc(Cl)cc1Cl)OCC(=O)N1CCCCC1	-1.3%	42.0	21.6*	-11.1%	1.4%
NCCC[C@@H](CC(=O)N[C@@H]1CCNC[C@H]1C(=O)N[C@H](CC(=O)N[C@@H](CCC(=O)O)CC(=O)O)Cc1c[nH]c2ccccc12)NC(=O)C[C@H](Cc1ccccc1)NC(=O)[C@@H]1CNCC[C@H]1N	-16.3%	·	·	·	·
O=C(Nc1ccccc1)N1CCc2ccccc2C1	?	+	59.6*	-7.6%	-19.3%
COc1ccc(N2CC(C(=O)N[C@H](C(=O)NC3CCCCC3)C(C)C)CC2=O)cc1 (stereo partly specified)	·	25.0	-4.3	10.9%	1.3%
CC(/C=N/NC(=O)c1ccc(Cn2cc([N+](=O)[O-])cn2)o1)=C\c1ccccc1	·	71.5*	26.0*	13.6%	-2.8%
COc1ccc(CCn2c(-c3ccc(Cl)cc3)n[nH]c2=S)cc1OC	2.4%	-8.6	0.7	·	1.4%
Cc1nnc(NC(=O)CSc2nccn2-c2ccc(F)cc2)s1	-1.0%	58.6*	44.0*	·	-1.5%[11.5 µM]
O=C(NC(=S)Nc1ccc(CN2CCOCC2)cc1)c1ccc([N+](=O)[O-])cc1Cl	-12.6%	32.7	25.7*	·	-0.6%
COc1ccc(Nc2nc(N)nc(CSc3nnc(N)s3)n2)cc1	4.5%	33.7	26.4*	-7.0%	-10.6%
CCNc1ccccc1CP(=O)(c1ccccc1)c1ccccc1O (stereo unspecified)	1.78µM*	0.7	-4.1	20.7%	5.8%
COc1cc(-c2cc(C(=O)Nc3ccc(S(=O)(=O)NCc4ccco4)cc3)c3ccccc3n2)cc(OC)c1OC	-4.2%	9.7	3.5	20.8%	1.7%
CC(=O)Nc1ccc(Nc2c3c4c(cccc4n(C)c2=O)C(=O)c2ccccc2-3)cc1	-9.4%	-6.1	-7.8	14.2%	-1.6%
COc1ccc(/C=C/C(=O)NCC(=O)N/N=C(/C)c2ccco2)cc1	9.7%	-5.5	-0.8	-1.2%	2.3%
Cc1ccc(CNc2cnccn2)cc1	5.9%	27.4*	12.1	-5.8%	0.0%
O=C(c1cc2cc([N+](=O)[O-])ccc2s1)N1CCCCC1	-0.4%	35.2	28.3*	·	0.7%
O=C(Nc1ccc(-c2nc3cc(Cl)ccc3c(=O)o2)cc1)c1ccco1	6.1%	-2.7	-1.2	8.3%	1.0%
CCc1ccc(S(=O)(=O)Nc2nnc(N)s2)cc1	-24.7%	·	-3.6	5.9%	-2.4%
Cc1ccc(/C=C(\NC(=O)c2ccccc2)C(=O)N2CCCC2C(=O)O)cc1 (stereo unspecified)	1.3%	12.1	-1.4	·	1.4%
COc1ccc(NC2=C(Cl)C(=O)N(CCc3ccccc3)C2=O)cc1	0.7%	53.0	26.0*	10.0%	2.3%
NN(CC(=O)O)CC(=O)O	·	·	·	1.1%	·
CCOC(=O)C1(Cc2cccc(Cl)c2)CCCN(C(=O)c2ccco2)C1 (stereo unspecified)	2.4%	63.9*	15.6	9.9%	3.9%
COC(=O)c1ccc2nc(C)c(C)nc2c1	4.7%	3.0	8.7	1.2%	-8.8%
CCOc1cc(/C=N/NC(=O)CSc2cccc3cccnc23)ccc1O	-9.8%	18.7	-2.8	·	1.4%
SMILES	FBPA Giardia inh	Shiga toxin inh	CHX counter	NS1 inh	LmPK inhibitor
O=C(NNC(=S)Nc1ccccc1)c1cccs1	3.0%	47.1*	37.8*	4.1%	-17.9%
CC1CCN(c2nc3ccc(C(=O)O)cc3s2)CC1	22.3%	-24.2	-6.9	-189.2%	-29.2%
CN(C)c1ccc(-c2nn3c(-c4ccc(Cl)cc4)nnc3s2)cc1	3.1%	13.7	3.5	-3.2%	-2.5%
CCOc1ccc(CC(=O)NNC(=O)NC2CCCCC2)cc1	4.6%	-1.8	-3.3	4.5%	-5.9%
Cc1occc1-c1nnc(SCC(=O)N2CCc3ccccc32)o1	4.1%	41.7	1.4	-5.7%	1.0%
O=C(O)CCc1ccc(-c2cccs2)n1NC(=O)c1ccc(Cl)cc1	9.7%	39.7	10.8	?	1.4%
CCC(C)(C)c1nnc(NC(=O)C2CC(=O)N(CCc3ccc(F)cc3)C2)s1 (stereo unspecified)	-7.0%	24.4	-4.8	-1.1%	-1.3%
Cc1ccc(NC(=O)C(=O)NCC2CCCO2)cc1C (stereo unspecified)	-0.1%	100.4*	30.9*	-5.9%	-4.4%
COc1cc2[nH]c(C(=O)N3CC(C)OC(C)C3)cc2c(OC)c1OC (stereo unspecified)	-7.7%	-5.4	-1.9	2.4%	-1.2%
CCc1nc2ccc(C(=O)O)cc2nc1CC	?	90.7*	91.1*	8.5%	-4.2%
Nc1c(C(=O)NCc2ccco2)nnn1-c1ccccc1	1.9%	71.4*	41.9*	0.7%	0.4%
O=C(Nc1ccccn1)Nc1ccccc1[N+](=O)[O-]	2.1%	46.5*	40.3*	-6.9%	-7.6%
CC1Cc2cc(/C(O)=C3/C(=O)C(=O)N(CCCn4ccnc4)C3c3ccc(F)cc3)ccc2O1 (stereo unspecified)	-5.4%	63.3	20.7*	-10.6%	8.1%
COC(=O)N1C2CC3(C)C=C(C)OC1(C)C3c1ccccc12 (stereo unspecified)	5.3%[12.9 µM]	·	·	·	-1.8%[11.5 µM]
Cn1nc(-c2ccccc2)cc1NC(=O)Nc1ccc(F)cc1	5.7%	44.6	11.3	-2.6%	2.0%
NS(=O)(=O)c1ccc(NC(=S)NC2CCCC2)cc1	?	14.2	-2.9	6.6%	0.2%
CCOCCCNc1ccc(-c2ccccc2)nn1	1.7%	109.0*	26.6*	-8.9%	-9.9%
Cc1nn(-c2ccccc2)c(C)c1/C=N/NC(=O)c1ccccc1O	4.7%	38.2*	41.7*	-34.5%	-2.8%
Cc1ccc2c(c1)COc1c3ccc(C(=O)NCCO)cc3nn1-2	-1.3%	73.8*	61.2*	-5.0%	-8.3%
Cc1ccccc1Nc1oc(-c2ccccc2)nc1-c1cccs1	-0.5%	·	·	·	·
CNc1c(NS(=O)(=O)c2ccc(Br)cc2)c(=O)oc2ccccc12	4.7%	2.9	-5.4	5.2%	-2.8%
Cc1ccc(NC(=O)c2csnn2)c(C)c1	2.1%	31.5	21.6*	-1.1%	-3.7%
CSc1ccccc1OCc1cc(C(=O)N(C)Cc2c(C)n[nH]c2C)no1	·	10.5	14.4*	13.4%	0.3%
OC[C@@H](O)C(O)[C@H](O)[C@@H](O)CO (stereo partly specified)	6.2%	-3.1	-2.8	·	·
Cc1cnc(NC(=O)CSc2ccc(Cl)cc2)s1	-2.8%	1.7	-2.7	-8.8%	-6.1%
COc1cc(OC)cc(-c2nc3cc(C)ccc3o2)c1	-8.4%	103.6*	57.8*	-33.4%	14.1µM*
CN(C)CCCNC(=O)/C(=N\O)c1ccccc1	1.7%	-15.2	0.7	7.7%	-4.7%
Cc1cccc(OCC(=O)Nc2sc3c(c2C#N)CCC3)c1	0.8%	60.2*	21.2*	13.3%	7.0%
